{"source": "PubChem BioAssay AID485313", "about": "(National Center for Advancing Translational Sciences (NCATS), 2010)", "note": "Hit rate of the full screen: of about 320,000 compounds, about 7,600 (2.4%) were called active. Another 3% or so got no clear call; they are omitted. For the sample, actives were picked, then their nearest neighbours and some compounds at random. A number with no mark means an inactive call. Calls follow the shape of the dose curve; as a rule, active = well fitted activation curve with a large enough effect; inconclusive = small, poorly fitted or top-dose-only effect; inactive = no such curve, though single readings can be large or run the other way. Potency is read from the fitted curve at half-maximal effect.", "data": [{"experiment": "qHTS Assay for NPC1 Promoter Activators; also: nearly all actives have a fitted effect of over 60% in size;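 as to activation: reporter is driven by a mutant NPC1 promoter; % of control where 0% means no effect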", "conditions": "Huh7 NPC1 promoter luciferase reporter, 24 h; series mostly up to 9.22 µM; activation: at the top concentration", "summary_of_the_method": "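Huh7 reporter cells (NPC1 promoter driving luciferase) are dosed with compound for 24 h at 37 °C, 5% CO2; luciferase detection reagent is then added and luminescence measured after 10 min at ambient temperature.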", "values": [{"smiles": "CCCc1ccc(C(=O)COC(=O)CN2C(=O)NC3(CCCCC3C)C2=O)cc1", "note": "(centres undefined)", "activation": "1.15%"}, {"smiles": "CCN(c1ccccc1)S(=O)(=O)c1cc(C(=O)NCc2ccccn2)ccc1C", "activation": "-1.04%"}, {"smiles": "CC12CCC(C(=O)N3CCN(c4ncccn4)CC3)(c3nc4ccccc4nc31)C2(C)C", "note": "(centres undefined)", "activation": "-0.0128%"}, {"smiles": "O=C(c1ccc(Br)o1)N(c1ccccn1)C1CCCCC1", "activation": "0.227%"}, {"smiles": "CC(=O)NC(NC(=S)Nc1c(C)n(C)n(-c2ccccc2)c1=O)C(Cl)(Cl)Cl", "note": "(centres undefined)", "activation": "-2.49%"}, {"smiles": "Cn1c(S(=O)(=O)O)nc2ccccc21", "activation": "-5.2%"}, {"smiles": "O=C(Nc1cccc([N+](=O)[O-])c1)c1ccc2c(c1)OCO2", "activation": "23.5%"}, {"smiles": "O=C(NC(=S)NC1CCCCC1)c1ccc(Cl)cc1", "activation": "-1.56%"}, {"smiles": "CC(=O)Nc1ccc(NC(=S)NC(=O)/C=C/c2ccccc2)cc1", "activation": "-7.81%"}, {"smiles": "CN(C)/C=C(\\C#N)C(=O)c1cccnc1Oc1ccc(F)cc1F", "activation": "-8.2%"}, {"smiles": "O=C(NCCSc1ccccc1)c1ccco1", "Potency": "3160 nM (active)"}, {"smiles": "COc1ccc(CN2C(=O)C(C)S/C2=N/N=C/c2ccco2)cc1", "note": "(centres undefined)", "Potency": "3160 nM (active)"}, {"smiles": "Cc1ccc(-c2cn(S(=O)(=O)c3cccc([N+](=O)[O-])c3)nc2N)cc1", "activation": "-1.34%"}, {"smiles": "O=C(NC1CCCCCC1)c1cccnc1Sc1ccc(Cl)cc1", "activation": "-1.75%"}, {"smiles": "Cc1ccc(C(=O)OCc2nc(N)nc(Nc3ccccc3C)n2)cc1", "activation": "0.195%"}, {"smiles": "Cc1ccc(NC(=O)C2(N3CCC3=O)CCCCC2)cc1", "activation": "-6.24%"}, {"smiles": "CN(C)C(=O)c1ccc(NC(=O)COC(=O)c2cc3c(s2)CCCCC3)cc1", "activation": "-5.23%"}, {"smiles": "Cc1ccc(C(=O)Cn2cc([N+](=O)[O-])nc2C)cc1", "activation": "0.0934%"}, {"smiles": "O=C(COC(=O)c1ccc(Oc2ccccc2)cc1)Nc1nnc(-c2ccccc2)o1", "activation": "6.91%"}, {"smiles": "Cc1nc(-c2ccc([N+](=O)[O-])cc2)c(-c2ccccc2)o1", "activation": "-1.23%"}, {"smiles": "CSc1ccccc1C(=O)OCC(=O)N1CCN(C(C)=O)CC1", "activation": "-1.56%"}, {"smiles": "CCn1c(SCC(=O)Nc2ccc3c(c2)OCCO3)nnc1-c1ccncc1", "activation": "-7.41%"}, {"smiles": "O=C(CSc1nc2ccccc2[nH]1)c1cccs1", "Potency": "1260 nM (active)"}, {"smiles": "CCCCCCCCC(=O)NCCOc1ccccc1", "activation": "-1.35%"}, {"smiles": "CCCNC(=O)c1c(Cl)cnn1-c1ccc(C)cc1", "Potency": "2510 nM (active)"}, {"smiles": "O=C(Nc1cccc(NC(=O)c2cccc(F)c2)c1)c1ccccc1", "activation": "-0.197%"}, {"smiles": "Cn1c(NC(=O)c2ccc3c(c2)OCO3)cc(=O)n(C)c1=O", "activation": "-3.07%"}, {"smiles": "COc1ccc(CNC(=O)COc2ccccc2C(=O)c2cnn(-c3ccccc3)c2)cc1OC", "activation": "26.5%"}, {"smiles": "CCC(=O)Nc1ccc(-c2ccc(N3CCCCC3)nn2)cc1", "Potency": "2240 nM (active)"}, {"smiles": "C[C@H](NC(=O)c1[nH]cnc1C(=O)Nc1nccs1)c1ccccc1", "activation": "-2.02%"}, {"smiles": "O=[N+]([O-])c1ccc2c(c1)Nc1nc3ccccc3nc1N2", "activation": "-0.0231%"}, {"smiles": "Cc1cc(C)cc(NC(=O)N2CCCCCCC2)c1", "activation": "-2.27%"}, {"smiles": "N#Cc1ccccc1S(=O)(=O)N1CCN(C(=O)c2cc(-c3ccccc3)nn2-c2ccccc2)CC1", "activation": "-2.35%"}, {"smiles": "N/C(=N\\OC(=O)c1cc(-c2ccccc2)nc2ccccc12)c1ccncc1", "activation": "3.57%"}, {"smiles": "COc1cc2ccccc2cc1C(=O)Nc1nc(C)c(C(C)=O)s1", "Potency": "3980 nM (active)"}, {"smiles": "CCOC(=O)C1CCCN(S(=O)(=O)c2ccc3c(c2)C(C)(C)C(=O)N3C)C1", "note": "(centres undefined)", "activation": "-2.74%"}, {"smiles": "COc1ccc(/C(C)=N/NC(=O)c2ccc3nc[nH]c3c2)cc1", "activation": "-2.23%"}, {"smiles": "O=C(Nc1cccc(C(=O)NC2CC2)c1)c1ccc(F)c(S(=O)(=O)N2CCOCC2)c1", "activation": "-1.39%"}, {"smiles": "Cc1ccc(C(=O)Nc2nnc(-c3cccs3)s2)cc1C", "Potency": "4470 nM (active)"}, {"smiles": "Cc1cc(C)cc(NC(=O)C(c2ccccc2)N2CCN(CC(=O)N3CCCC3)CC2)c1", "note": "(centres undefined)", "activation": "-2.46%"}, {"smiles": "CCC(=O)NC(=Nc1nc2ccccc2s1)NC(=O)CC", "Potency": "1260 nM (active)"}, {"smiles": "CCCN(CC1CC1)C(=S)NC(=O)c1ccccc1Br", "activation": "-0.97%"}, {"smiles": "O=C(c1ccc(Cl)nc1)N1CCN(S(=O)(=O)c2ccc3c(c2)OCCO3)CC1", "activation": "-8.95%"}, {"smiles": "COc1ccc(C(=O)N2CCN(c3ncccn3)CC2)cc1S(=O)(=O)N1CCOCC1", "activation": "-2.21% [at 1.84 µM]"}, {"smiles": "Cc1ccccc1Nc1nc(N)nc(CSc2ccccc2)n1", "Potency": "1260 nM (active)"}, {"smiles": "COC(=O)c1cc(NC(=O)C2C3C=CC(C3)C2C(=O)O)cc(C(=O)OC)c1", "note": "(centres undefined)", "activation": "-0.988%"}, {"smiles": "COC(=O)c1ccc(NCC(=O)c2ccccc2)cc1", "Potency": "2510 nM (active)"}, {"smiles": "COc1ccccc1N1CC(C(=O)NCCN2C(=O)S/C(=C\\c3cccnc3)C2=O)CC1=O", "note": "(centres undefined)", "activation": "-4.37%"}, {"smiles": "O=C(Nc1ccc2c(c1)OCCO2)c1ccoc1", "activation": "29.1%"}, {"smiles": "O=C(Nc1ccncc1)c1ccc([N+](=O)[O-])cc1Cl", "activation": "1.57%"}, {"smiles": "Cc1c(CCC(=O)O)c(=O)oc2cc3occ(-c4ccccc4)c3cc12", "activation": "-1.45%"}, {"smiles": "CN(C)C(CNC(=O)c1ccc(OCc2cn3ccccc3n2)cc1)c1ccco1", "note": "(centres undefined)", "activation": "15.6%"}, {"smiles": "O=C(Nc1cccc(Cl)c1)Nc1nnc(-c2ccccc2)o1", "activation": "-0.287%"}, {"smiles": "CC(C)C(=O)Nc1ccc2c(c1)oc1ccccc12", "Potency": "3550 nM (active)"}, {"smiles": "O=C(CSc1ccccc1)Nc1cccc(S(=O)(=O)N2CCCCC2)c1", "activation": "0.92%"}, {"smiles": "Cc1ccc(S(=O)(=O)N2CCN(c3ncnc4ccccc34)CC2)cc1", "activation": "-25.2%"}, {"smiles": "CSCC[C@H](NC(=O)NC1CCCC1)C(=O)O", "activation": "-1.29%"}, {"smiles": "O=C(NNC(=O)c1ccco1)Nc1ccccc1", "activation": "-5.2%"}, {"smiles": "Nc1ccc(Nc2cc(O)c3ncccc3c2)cc1", "activation": "-33.9%"}, {"smiles": "CCc1ccccc1NC(=O)[C@@H]1CCC(=O)N1C1OC(=O)c2c1ccc(OC)c2OC", "note": "(some centres undefined)", "activation": "-0.58%"}, {"smiles": "CN(C)C1=NC[C@H](Cc2ccccc2)N1CCc1ccc(F)cc1", "activation": "-6.2%"}, {"smiles": "Clc1ccc(-c2csc(-c3ccncc3)n2)cc1", "activation": "29.2%"}, {"smiles": "COc1ccc(-c2noc(CN(C)S(=O)(=O)c3ccc(C)cc3)n2)cc1", "activation": "16.4%"}, {"smiles": "O=C(/C=C/NCc1ccc(F)cc1)c1ccccc1", "activation": "-4.79%"}, {"smiles": "c1ccc(-n2ncc3c2ncn2c(C4CCCCC4)nnc32)cc1", "Potency": "3980 nM (active)"}, {"smiles": "CSCCC(NC(=O)c1ccccc1)C(=O)N1CCN(Cc2ccc(Cl)cc2)CC1", "note": "(centres undefined)", "activation": "-5.73%"}, {"smiles": "CCc1nc(Nc2ccc(NC(C)=O)cc2)c2oc3ccccc3c2n1", "activation": "4.77%"}, {"smiles": "Cc1ccc(C(=O)O/N=C(\\N)c2ccccn2)cc1Cl", "Potency": "1580 nM (active)"}, {"smiles": "COc1ccc(/C=N/OCc2ccccc2C#N)c(OC)c1", "Potency": "3980 nM (active)"}]}]}
